High-throughput results from PubChem.
Rows were chosen to be rich in hits. Some 4.1% of all compounds tested hit in one or more screens of this group.
FBA Mtb inh: Mtb fructose-bisphosphate aldolase inhibition | purified M. tuberculosis FBA, fluorescence read-out | inhibition, % at 1 µM | hit rate 2.3% among 360,000; in the data active = inhibition above about 27%;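 note: 0% = vehicle and 100% = reference inhibitor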
RecA intein inh: inhibitors of M. tuberculosis RecA intein splicing. cell-free RecA intein splicing, fluorescence. inhibition, % (concentration not given with the values). P9WHJ3. hit rate 0.75% among 290,000; in the data active = inhibition above about 30%;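 note: 0% = vehicle wells and 100% = reference inhibitor control wells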
Target sequence (P9WHJ3 whole entry, looked up): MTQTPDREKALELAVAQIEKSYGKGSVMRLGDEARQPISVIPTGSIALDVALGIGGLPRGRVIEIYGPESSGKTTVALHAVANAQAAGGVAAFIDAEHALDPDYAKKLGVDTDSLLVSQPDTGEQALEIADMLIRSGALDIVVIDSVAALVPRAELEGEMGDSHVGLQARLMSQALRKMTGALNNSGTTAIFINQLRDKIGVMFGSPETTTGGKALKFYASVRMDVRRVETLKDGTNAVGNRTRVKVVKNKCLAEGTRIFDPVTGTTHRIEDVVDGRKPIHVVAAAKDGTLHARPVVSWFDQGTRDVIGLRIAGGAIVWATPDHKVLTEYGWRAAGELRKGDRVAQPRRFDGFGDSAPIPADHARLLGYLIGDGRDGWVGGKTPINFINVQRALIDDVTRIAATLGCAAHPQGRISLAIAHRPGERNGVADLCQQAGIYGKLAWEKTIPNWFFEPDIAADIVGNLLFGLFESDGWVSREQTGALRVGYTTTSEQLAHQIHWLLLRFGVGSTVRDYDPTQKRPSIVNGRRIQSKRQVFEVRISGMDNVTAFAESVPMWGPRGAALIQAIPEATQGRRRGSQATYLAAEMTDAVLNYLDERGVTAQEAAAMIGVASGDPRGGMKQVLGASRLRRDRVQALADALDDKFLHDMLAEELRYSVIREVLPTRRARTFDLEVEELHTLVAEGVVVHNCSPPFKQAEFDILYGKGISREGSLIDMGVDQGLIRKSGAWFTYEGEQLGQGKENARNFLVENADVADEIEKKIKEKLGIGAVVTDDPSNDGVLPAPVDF
GDH-TPI inh: GDH-TPI coupled enzyme inhibition counter-screen. GDH-TPI coupled enzyme counterscreen, NADH absorbance. inhibition, % at 4.8 µM. hit rate 1.2% among 360,000. AID 588335; in the data active = inhibition above about 30%;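 note: 0% = DMSO wells and 100% = wells lacking the enzyme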
Rv3671c protease: Rv3671c (M. tuberculosis) protease inhibition; P9WHR9; hit rate 0.048% among 320,000; inhibition, % at 5.96 µM; in the data active = inhibition above about 38%;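 note: extracellular domain of Rv3671c used as enzyme; 0% = enzyme with DMSO and 100% = no enzyme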
Mtb UGM inh: inhibitors of M. tuberculosis UDP-galactopyranose mutase; P9WIQ1; purified UGM, fluorescence polarization probe displacement; inhibition, % at 10 µM; hit rate 0.06% among 320,000; AID 504406; in the data active = inhibition above about 10%, passing the limit was not always enough
BH1578 lux ind: inducers of Vibrio cholerae quorum light production without autoinducers; V. cholerae BH1578 lux reporter, luminescence, 6 h; activation, % at 18.7 µM; hit rate 0.16% among 350,000; in the data active = activation mostly above about 9.7%, no sharp cut-off
* hit, by the source's call; i = inactive; nt = no result shown; + = active, no number.

SMILES | FBA Mtb inh | RecA intein inh | GDH-TPI inh | Rv3671c protease | Mtb UGM inh | BH1578 lux ind
CNc1oc(-c2ccccc2)nc1C#N | 181* | -3 | 0 | 0 | 0 | i
CC12CN3CCN(CC(C3)/C1=N/NC(N)=O)C2 | 2 | 1 | 1 | 1 | -1 | 0
COc1ccc(-c2csc(C(C)(O)c3cccc(F)c3)n2)cc1OC (centres undefined) | 0 | nt | 7 | nt | nt | 1
COc1ccc(/C=N/NC(=O)c2cc(-c3ccc(C)cc3C)nc3ccccc23)cc1COC(C)=O | 5 | 0 | 35* | -33 | 2 | 0
CCN1CC=C2C(C#N)=C(N)C(C#N)(C#N)C(c3cc(Cl)ccc3Cl)C2C1 (centres undefined) | 33* | -120 | 14 | 11 | 4 | nt
O=S(=O)(c1cccc(-c2cn3cccnc3n2)c1)N1CCOCC1 | + | nt | 27 | -4 | -1 | i
COc1ccccc1N1CCN(C(c2cc3ccc(C)cc3[nH]c2=O)c2nnnn2C2CCCC2)CC1 (centres undefined) | 4 | -2 | 34* | 2 | 1 | i
CC(=O)N1N=C(c2ccc(C)cc2)CC1c1ccco1 (centres undefined) | 4 | -2 | 5 | -8 | 0 | 0
COc1cccc(-c2cc(C(F)(F)F)n3nc(N)nc3n2)c1 | 5 | 0 | 36* | -4 | 3 | i
COc1ccc(Nc2ccnc3ccccc23)cc1 | 0 | 2 | 32* | 0 | -2 | 0
CC(C)c1c(C(=O)N/N=C/C=C/c2ccccc2)nnn1-c1nonc1N | -1 | -2 | 39* | 4 | -1 | i
Cc1cc(NC(=O)CSCC(=O)OCC(=O)c2ccc(Br)cc2)no1 | 0 | nt | 1 | nt | nt | 0
COc1ccc(S(=O)(=O)N2CCOCC2)cc1NC(=O)CSc1nnc2n1CCCCC2 | -3 | nt | 12 | 5 | 6 | 0
O=C(NCC(=O)N1CCC2(CC1)NCCc1[nH]cnc12)c1ccc(F)cc1 | 3 | 0 | -4 | 0 | 3 | -2
NC(=O)C1CC12c1ccccc1-c1ccccc12 (centres undefined) | 1 | 1 | 5 | -7 | 1 | i
COC(=O)c1sc(-c2ccc(Cl)cc2)cc1NC(=O)COCC(=O)O | 14 | 1 | 35* | -13 | -1 | 0
O=C(c1cc(-c2cccs2)nc2ccccc12)N1CCN(c2ccccc2)CC1 | 3 | 7 | 6 | 7 | -1 | 0
N#Cc1nc(-c2ccccc2Cl)oc1NCc1ccco1 | 9 | 7 | 9 | -21 | 3 | -5
Cn1cccc1/C=N/n1c(-c2ccccc2)n[nH]c1=S | -4 | -4 | 33* | 1 | 5 | i
COc1ccc2cc(C=NS(=O)(=O)c3ccc(C)cc3)n(C)c2c1 | 1 | nt | 35* | -7 | 2 | 0
COc1ccc(CCNc2cc(N3CCN(C(=O)c4ccc(C)cc4)CC3)ccc2[N+](=O)[O-])cc1OC | nt | -3 | nt | 43* | -2 | nt
Nc1nc(NCCOCCO)nc(NCC2CCCO2)c1[N+](=O)[O-] (centres undefined) | -1 | -1 | 43* | 3 | -1 | 0
CC(C)Cc1ccc(CN2CCCC(NC(=O)c3cnc4ccccn4c3=O)C2)cc1 (centres undefined) | 19 | 0 | 7 | 1 | 0 | 0
CNc1nc(N)c([N+](=O)[O-])c(NCC2CCCO2)n1 (centres undefined) | -3 | -8 | 34* | 11 | -1 | i
COCCCn1c(N)c(C(=O)Nc2sc3c(c2C(=O)OC)CCCC3)c2nc3ccccc3nc21 | 2 | 5 | 0 | 0 | -2 | -15
SMILES | FBA Mtb inh | RecA intein inh | GDH-TPI inh | Rv3671c protease | Mtb UGM inh | BH1578 lux ind
C=CCn1c(=N)c(C(=O)NCCCOC)cc2c(=O)n3cc(C)ccc3nc21 | + | i | 14 | -1 | 0 | 0
S=c1sc2c(N3CCN(Cc4ccccc4)CC3)ncnc2n1-c1ccccc1 | 2 | 2 | 6 | -6 | 0 | i
O=C(NCc1ccccn1)C1(C(F)(F)F)C/C(=C\CCO)CCCO1 (centres undefined) | 3 | 1 | -16 | -7 | -1 | 1
Cc1ccc(C)c(NC(=O)c2ccc(S(=O)(=O)N(C)CC3CCCO3)cc2)c1 (centres undefined) | 0 | 1 | 8 | -1 | 2 | -1
CCN(CC)C(=O)C1=C(C)N(Cc2ccccc2)C(=O)C(CC(=O)NCCCCc2ccccc2)C1 (centres undefined) | 2 | nt | 13 | nt | nt | 0
CC1=CCC(C(=O)O)C(C(=O)Nc2ccc(-c3nc4ccc(C)cc4s3)cc2)C1 (centres undefined) | 190* | 5 | 37* | -15 | -1 | i
OC(COC(c1ccccc1)c1ccccc1)CN1CCc2ccccc2C1 (centres undefined) | 1 | 4 | 5 | 5 | -3 | 2
COCCN1CCn2c(nc3cc(NC(=O)NC4CCCCC4)ccc32)C1 | 94* | nt | 4 | 6 | -2 | i
COc1ccc(C2CC(c3ccc(OC)c(OC)c3)=NN2C(=O)c2ccccc2)cc1 (centres undefined) | -3 | 0 | 11 | -2 | 0 | 0
CCOC(=O)c1sc(C)c2c(=O)n(CC)nnc12 | 4 | 2 | 32* | -3 | 3 | i
CSc1nsc(SCC(=O)Nc2ccccc2)n1 | -2 | nt | -11 | -5 | 0 | 0
CC(=O)NC(CC(=O)NCCN1C(=O)S/C(=C\c2ccccc2)C1=O)c1ccccc1 (centres undefined) | 1 | nt | 48* | 4 | 1 | 0
CN(C)C(=O)COc1ccc2ccc(=O)oc2c1 | 23 | -1 | 7 | 4 | 2 | 0
COCCOC(=O)c1c(N)n(CCCN2CCOCC2)c2nc3ccccc3nc12 | 166* | -65 | 15 | -1 | 0 | -1
CC(C)CNC(=S)N(CCN(C)C)Cc1cc2cc3c(cc2[nH]c1=O)OCO3 | 11 | 2 | 25 | -4 | -1 | 0
S=C(NCc1ccccc1)Nc1cccc2ccccc12 | 8 | 2 | 6 | 1 | 2 | -1
CN(C)C1=NC(=O)/C(=C\c2ccccc2)S1 | -4 | 0 | 31* | -1 | 1 | 0
Cc1ccc2c(c1)CC1(CN2C)C(=O)OC2(CCCCC2)OC1=O | -1 | 1 | -8 | -10 | 1 | 17*
CN(C)S(=O)(=O)c1ccc(C(=O)OCc2nnc(-c3ccccc3)o2)cc1 | 1 | 1 | 2 | 0 | -2 | 1
COc1ccc(/C(O)=C2\C(=O)C(=O)N(Cc3ccco3)C2c2cc(OC)ccc2OC)cc1 (centres undefined) | 0 | 0 | 40* | 3 | 1 | -1
CCn1c(SCC(=O)Nc2oc(-c3ccccc3)c(-c3ccccc3)c2C#N)nnc1-c1ccncc1 | 0 | 5 | 32* | -6 | 3 | -1
COc1ccc(C(CC(=O)O)N2Cc3ccccc3C2=O)cc1OC (centres undefined) | 2 | 0 | -1 | 10 | 3 | i
CCCCNC(=O)C1(C)CCC(=O)N1CCOc1ccccc1 (centres undefined) | 2 | nt | nt | nt | nt | nt
O=C1/C(=C\c2ccc(O)cc2)SC(=S)N1/N=C/c1ccc(O)cc1 | -27 | -2 | 38* | -46 | -3 | 0
CCCN(C(=O)COC(=O)CSc1ccc([N+](=O)[O-])cc1)C1CCS(=O)(=O)C1 (centres undefined) | 3 | nt | 19 | 1 | 0 | -1
CC(C)CCNC(=O)c1c(N)n(CC2CCCO2)c2nc3ccccc3nc12 (centres undefined) | 19 | -77 | 12 | -44 | -4 | 0
CN(C)c1ccc(/C=N/Nc2nc3ccccc3o2)cc1 | 11 | -5 | 9 | -2 | -1 | 1
